Assay results taken from the supplement of paper PMC10127200.
Structures can show the parent of a compound that is named as a salt.

Experiments:
Test in all cases: Euclidean distance of Cell Painting phenotypic profile (signed KS, 77 features) to DMSO centroid (dimensionless distance); 5 or 10 uM (library dependent); higher = stronger phenotypic change vs DMSO (phenoactivity)
Conditions in all cases: 48 h
[1] = tested on: 786-O
Procedure, shortened: (§1)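 Five cancer lines, together with a healthy fibroblast line, received library compounds for 48 h at a library-dependent 10 or 5 uM and 0.1% DMSO final. Harmony then derived 77 features from confocal 20X images (9 fields/well) of the stained cells, scoring each as a signed Kolmogorov-Smirnov statistic against same-plate vehicle wells. After plate-position correction, correlation weighting and replicate averaging at the top dose, phenoactivity was taken as each profile's Euclidean distance to the median vehicle profile.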

[2] = tested on: A549
Procedure, shortened: as §1

[3] = tested on: DU145
Procedure, shortened: as §1

[4] = tested on: FB
Procedure, shortened: as §1

[5] = tested on: HEPG2
Procedure, shortened: as §1

[6] = tested on: OVCAR4
Procedure, shortened: as §1

Work on `CC(C)(C)Cn1c(N)nc2ccc(-c3[nH]c(C(C)(C)C)nc3-c3ccc(F)cc3)nc21` yielded an Euclidean distance [1] of 4.34, an Euclidean distance [2] of 2.69 and an Euclidean distance [3] of 2.57. The Euclidean distance [4] was 3.56, the Euclidean distance [5] was 4.51 and the Euclidean distance [6] was 3.76.

`CCC(=O)N1CC[C@H](Nc2ncnc3c2CN(c2cnc(OC)c(C(F)(F)F)c2)CC3)C1` [leniolisib(CDZ 173)] showed an Euclidean distance [1] of 1.06, an Euclidean distance [2] of 1.1 and an Euclidean distance [3] of 1.67. For the same compound, the Euclidean distance [4] was 1.76, the Euclidean distance [5] was 0.969 and the Euclidean distance [6] was 1.59.

Compound `Nc1ccc(O)c(C(=O)O)c1` [Mesalamine] has an Euclidean distance [1] of 1.49, an Euclidean distance [2] of 0.636 and an Euclidean distance [3] of 2.08. For the same compound, the Euclidean distance [4] was 1.06, the Euclidean distance [5] was 0.538 and the Euclidean distance [6] was 1.24.

In the case of `COc1ccc(C2=N[C@@H](c3ccc(Cl)cc3)[C@@H](c3ccc(Cl)cc3)N2C(=O)N2CCNC(=O)C2)c(OC(C)C)c1` [Nutlin-3], the Euclidean distance [1] is reported as 1.4, the Euclidean distance [2] is reported as 3.54 and the Euclidean distance [3] is reported as 1.03. It also gave an Euclidean distance [4] of 2.68, an Euclidean distance [5] of 2.58 and an Euclidean distance [6] of 1.17.

With `COc1ncnc(NS(=O)(=O)c2ccc(N)cc2)c1OC` [Sulfadoxine] the Euclidean distance [1] was 0.66, the Euclidean distance [2] was 1.24 and the Euclidean distance [3] was 0.743. The Euclidean distance [4] was 0.491, the Euclidean distance [5] was 0.397 and the Euclidean distance [6] was 1.39.

Compound `COc1cc2c(N3CCN(C(=O)Nc4ccc(OC(C)C)cc4)CC3)ncnc2cc1OCCCN1CCCCC1` [Tandutinib (MLN518)] has an Euclidean distance [1] of 0.691, an Euclidean distance [2] of 1.73 and an Euclidean distance [3] of 1.35. For the same compound, the Euclidean distance [4] was 2.68, the Euclidean distance [5] was 1.52 and the Euclidean distance [6] was 1.12.

Work on `CCN(CC)C(=O)C1(c2ccccc2)CC1CN` (centres undefined) [Milnacipran HCl] yielded an Euclidean distance [1] of 1.2, an Euclidean distance [2] of 1.04 and an Euclidean distance [3] of 0.974. For the same compound, the Euclidean distance [4] was 1.14, the Euclidean distance [5] was 0.468 and the Euclidean distance [6] was 0.854.

Work on `Nc1ccc(S(=O)(=O)Nc2ncccn2)cc1` [Sodium sulfadiazine] yielded an Euclidean distance [1] of 1.29, an Euclidean distance [2] of 0.966 and an Euclidean distance [3] of 1.5. The Euclidean distance [4] was 1.52, the Euclidean distance [5] was 0.727 and the Euclidean distance [6] was 1.12.

In the case of `CNC(=O)c1ccc(N2C(=S)N(c3cnc(C#N)c(C(F)(F)F)c3)C(=O)C23CCC3)cc1F`, the Euclidean distance [1] is reported as 1.4, the Euclidean distance [2] is reported as 1.24 and the Euclidean distance [3] is reported as 0.954. It also gave an Euclidean distance [4] of 0.828, an Euclidean distance [5] of 1.01 and an Euclidean distance [6] of 1.16.

`CNC(=O)c1cc(Oc2ccc(NC(=O)Nc3ccc(Cl)c(C(F)(F)F)c3)c(F)c2)ccn1` [Regorafenib (BAY 73-4506)] gave an Euclidean distance [1] of 1.82, an Euclidean distance [2] of 2.6 and an Euclidean distance [3] of 1.66. For the same compound, the Euclidean distance [4] was 1.6, the Euclidean distance [5] was 1.42 and the Euclidean distance [6] was 1.63.

With `O=C1Cc2cc(CCN3CCN(c4nsc5ccccc45)CC3)c(Cl)cc2N1` [Ziprasidone HCl] the Euclidean distance [1] was 1.99, the Euclidean distance [2] was 1.47 and the Euclidean distance [3] was 1.15. It also gave an Euclidean distance [4] of 1.3, an Euclidean distance [5] of 0.985 and an Euclidean distance [6] of 1.64.

Work on `C=CC(=O)N1CCC(Oc2cc3c(Nc4ccc(Cl)c(Cl)c4F)ncnc3cc2OC)CC1` [Poziotinib (HM781-36B)] yielded an Euclidean distance [1] of 1.98, an Euclidean distance [2] of 3.02 and an Euclidean distance [3] of 2.11. For the same compound, the Euclidean distance [4] was 2.99, the Euclidean distance [5] was 3.43 and the Euclidean distance [6] was 2.12.

`Oc1ccc(OCc2ccccc2)cc1` [Monobenzone] showed an Euclidean distance [1] of 2.36, an Euclidean distance [2] of 2.32 and an Euclidean distance [3] of 2.56. For the same compound, the Euclidean distance [4] was 1.45, the Euclidean distance [5] was 0.99 and the Euclidean distance [6] was 2.11.

`O=C(c1cncc(Br)c1)N1CCC(N2CCCC2)CC1` was tested, and the Euclidean distance [1] was 0.781, the Euclidean distance [2] was 0.805 and the Euclidean distance [3] was 0.843. It also gave an Euclidean distance [4] of 1.31, an Euclidean distance [5] of 1.28 and an Euclidean distance [6] of 0.898.

`CC(C)(C)c1nc(-c2cccc(NS(=O)(=O)c3c(F)cccc3F)c2F)c(-c2ccnc(N)n2)s1` gave an Euclidean distance [1] of 1.53, an Euclidean distance [2] of 1.16 and an Euclidean distance [3] of 1.31. It also gave an Euclidean distance [4] of 3.02, an Euclidean distance [5] of 1.45 and an Euclidean distance [6] of 1.03.

Work on `C=C[C@]1(C)C[C@@H](OC(=O)CS[C@@H]2C[C@H]3CC[C@@H](C2)N3C)[C@]2(C)[C@H](C)CC[C@]3(CCC(=O)[C@H]32)[C@@H](C)[C@@H]1O` [Retapamulin] yielded an Euclidean distance [1] of 1.44, an Euclidean distance [2] of 1.81 and an Euclidean distance [3] of 1.32. It also gave an Euclidean distance [4] of 1.51, an Euclidean distance [5] of 1.51 and an Euclidean distance [6] of 1.59.

For `COc1cc(C(C)=O)ccc1O` [Apocynin], the Euclidean distance [1] was 0.601, the Euclidean distance [2] was 1.23 and the Euclidean distance [3] was 0.921. The Euclidean distance [4] was 0.872, the Euclidean distance [5] was 1.6 and the Euclidean distance [6] was 0.864.

`CCOC(=O)CCNc1cc(N2CCc3ccccc3CC2)nc(-c2ccccn2)n1` showed an Euclidean distance [1] of 2, an Euclidean distance [2] of 2.58 and an Euclidean distance [3] of 2.35. For the same compound, the Euclidean distance [4] was 2.56, the Euclidean distance [5] was 2.41 and the Euclidean distance [6] was 1.95.

`CC(=O)c1ccc(S(=O)(=O)NC(=O)NC2CCCCC2)cc1` [Acetohexamide] gave an Euclidean distance [1] of 0.925, an Euclidean distance [2] of 0.868 and an Euclidean distance [3] of 0.836. For the same compound, the Euclidean distance [4] was 1.19, the Euclidean distance [5] was 0.469 and the Euclidean distance [6] was 0.995.
